HT1080NT lethal = kills 2HG-producing HT-1080-NT fibrosarcoma cells; Potency, µM (titrated, usually from 46.1 µM), actives largely listed as cytotoxic; HT-1080-NT fibrosarcoma viability, CellTiter-Glo ATP luminescence, 48 h; hit rate 1.6% among 360,000;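 further: NT is the 2HG producing partner of a matched IDH1 knockdown line; nearly all actives have a fitted effect of over 55% in size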
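Fibrosarcoma NT cells, 750 per well in 5% FBS RPMI, were exposed to compound for 48 hours. Viability: CellTiter-Glo luminescence.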
DT40 TDP1 no CPT = qHTS for Inhibitors of human tyrosyl-DNA phosphodiesterase 1 (TDP1): qHTS in cells in absence of CPT | DT40 Tdp1-/- hTDP1 cells, no CPT, ATP luminescence, 48 h | Potency, µM (top dose mostly 46.2 µM), most hits filed as inhibitors | hit rate 15% among 420,000 | AID 686978, 2013; further: nearly all actives have a fitted effect of over 55% in size
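A cellular qHTS used chicken DT40 cells lacking endogenous Tdp1 but carrying stably transfected human TDP1. Compounds were applied without camptothecin, and cell growth kinetics were judged by ATP-dependent luminescence after ≥48 hr.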
TGFb SMAD3 inh = inhibitors of TGF-b signaling; HepG2 CAGA-GFP TGF-b/SMAD3 reporter, GFP fluorescence, 18 h; TGF-beta stimulated, 500 pg/mL final; Potency, µM (series often up to 46.1 µM), hits mostly inhibitors; hit rate 1.2% among 410,000; AID 588855; further: nearly all actives have a fitted effect of over 65% in size
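Read-out: total well GFP (ex488/em500-530) summed from mean per-cell fluorescence. Cells: HEPG2 CAGA-GFP, 1% FBS DMEM, 18 h at 37 degrees C with 500 pg/mL final TGF-beta. Unstimulated wells served as the full-inhibition control; stimulated DMSO wells = 0%.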
TDP1 cell CPT = DT40-hTDP1 cell growth loss with CPT. chicken DT40 Tdp1-/-;hTDP1 cells + 20 nM CPT, ATP luminescence, 48 h. Potency, µM (titrated, usually from 46.2 µM), usual class: inhibitors. hit rate 12% among 420,000. AID 686979; further: nearly all actives have a fitted effect of over 55% in size
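Cell growth measured by CellTiter-Glo luminescence after a minimum 48 h, 37 C compound exposure with 20 nM CPT in Tdp1-knockout DT40 cells stably expressing hTDP1, seeded 400/well; qHTS titration format.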
HT1080 IDH1KD tx = kills HT-1080 cells with IDH1 knockdown; HT-1080 IDH1 knockdown viability, ATP luminescence, 48 h; hit rate 2% among 360,000; Potency, µM (highest dose often 46.1 µM), actives largely listed as cytotoxic
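Cytotoxicity counter-line: IDH1KD HT-1080, 48 h, CellTiter-Glo. Curves classed by r2, magnitude and activity.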
HepG2 viability = counter-screen for TGF-b inhibitors: cytotoxicity in HepG2 cells. AID 588856. Potency, µM (series often up to 46.1 µM), actives largely listed as cytotoxic. hit rate 0.76% among 410,000. HepG2 CAGA-GFP viability, ATP luminescence, 18 h
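HepG2 CAGA-GFP cells (1000/well, DMEM with 1% FBS) received compound, then TGF-beta at 500 pg/mL final, and were incubated 18 hours at 37 degrees C. Viability was read by CellTiter-Glo luminescence. Media-only wells were set as complete cell-killing and DMSO as no toxicity.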
Numbers stand for hits; i = inactive; ? = inconclusive; nt = no result given; [ ] = remark or other dose. Rows were chosen to be rich in hits. Some 17% of all compounds tested hit in one or more screens of this group. The call rests on the fitted dose curve; in most records, active means well fitted curve in the direction sought with a large enough effect; inconclusive means small, poorly fitted or top-dose-only effect, or another doubt; inactive means no such curve, though single readings can be large; an effect the other way counts as inactive or inconclusive.

SMILES	HT1080NT lethal	DT40 TDP1 no CPT	TGFb SMAD3 inh	TDP1 cell CPT	HT1080 IDH1KD tx	HepG2 viability
O=S(=O)(c1ccc(SCc2ccc(Cl)cc2)nc1)N1CCCC1	i	15µM	?	?	i	i
COc1ccc(/C=C2\Sc3ccc(C(=O)NC4CC4)cc3N(C)C2=O)cc1OC	i	?	i	?	i	i
Cc1ccc(O)c(-c2cc(-c3ccc(F)cc3)no2)c1	i	i	i	i	i	i
COc1cccc(NC(=O)CNc2cc(S(=O)(=O)N3CCOCC3)ccc2N2CCCC2)c1	i	?	i	?	i	i
CCn1cc(C(=O)NCC(OC)OC)c(=O)c2cc(S(=O)(=O)N3CCCC3)ccc21	i	i	i	i	i	i
COC(=O)c1ccccc1NC(=O)c1cc2c(s1)-c1ccccc1OC2	nt	?	i	16µM	nt	i
COc1cc(CN2CCN(Cc3cccc(OC)c3OC)CC2)cc(OC)c1	i	i	i	i	i	i
CCc1cc(C(=O)N2CCN(C(=O)c3ccccc3)CC2)sc1C	i	?	i	i	i	5.01µM
Cc1[nH]n2c(=O)c3c(nc2c1-c1ccccc1)CCCC3	i	?	i	?	i	i
CCC(=O)N1CCc2cc(S(=O)(=O)NCCC(=O)N3CCN(c4cccc(C)c4)C(C)C3)ccc21 (stereo not drawn)	i	9.2µM	?	21µM	i	i
COc1ccc(S(=O)(=O)N2CCCN(Cc3cccc(F)c3)CC2)cc1	i	?	i	21µM	i	i
Cc1ccc(NC(=O)CS(=O)Cc2nc(-c3ccc(C)cc3)oc2C)cc1 (stereo not drawn)	i	21µM	i	?	i	i
COc1cccc(NC(=O)C2CCN(C(=O)NC3CCCCC3)CC2)c1	i	i	i	i	i	i
COc1ccc(OCC(=O)Nc2nnc3n2CCS3)cc1	nt	i	i	i	nt	i
Cc1ccc(C(=O)O)cc1NC(=O)c1nsc2ccccc12	nt	i	nt	i	nt	i
CCOCCCNC(=O)C1CCCN(c2ncnc3onc(C)c23)C1 (stereo not drawn)	nt	20.6µM	i	16.4µM	nt	i
CC(=O)N(CCc1ccccc1)c1ccc2c(c1)C1CC2CCN1C(=O)OCc1ccccc1 (stereo not drawn)	?	6.5µM	?	8.2µM	?	i
Cc1cccn2c(=O)c(C(=O)NCCc3ccc(S(N)(=O)=O)cc3)c(O)nc12	nt	i	i	i	nt	i
Cc1ccc(S(=O)(=O)c2nnn3c2nc(N2CCN(c4ccccc4F)CC2)c2ccccc23)cc1C	nt	i	i	i	nt	i
COc1ccc(N2CCN(C(=O)C3CCCN(S(=O)(=O)c4cccc5cccnc45)C3)CC2)cc1 (stereo not drawn)	i	?	i	16µM	i	i
O=C(CN1CCN(c2ccccc2O)CC1)Nc1cc([N+](=O)[O-])ccc1Cl	i	?	i	?	i	i
CCOCCCNC(=O)CN1C(=O)NC(Cc2c[nH]c3ccccc23)C1=O (stereo not drawn)	i	i	i	i	i	i
O=C(Nc1ccc2nc3n(c(=O)c2c1)CCCCC3)c1cc([N+](=O)[O-])ccc1F	?	2.59µM	?	6.51µM	?	12.6µM
CCc1cccc(NS(=O)(=O)c2ccc3c(c2)n(C)c(=O)c(=O)n3C)c1	nt	?	i	?	nt	i
CCN(CC(=O)Nc1c(F)cccc1F)C(=O)C1CCN(c2ncnc3sc(C)c(C)c23)CC1	i	18µM	i	21µM	i	i
SMILES	HT1080NT lethal	DT40 TDP1 no CPT	TGFb SMAD3 inh	TDP1 cell CPT	HT1080 IDH1KD tx	HepG2 viability
O=C1Nc2cc(Cl)ccc2Oc2cc(Oc3ccccc3)ccc21	nt	21µM	i	?	nt	i
Clc1ccc(CSc2nnnn2-c2ccc3c(c2)OCO3)c(Cl)c1	i	?	i	?	i	i
COc1cc(C(=O)NC2CCN(C)CC2)ccc1Nc1ncc2c(n1)N(C1CCCC1)CCC(=O)N2C(C)C	?	16µM	i	?	?	i
Cc1c(C(=O)NCc2ccco2)oc2ccc(Br)cc12	i	i	i	i	i	i
COc1cc(-c2cc(NC(C)=O)c3ncc(-c4ccc(F)cc4)n3c2)cc(OC)c1OC	i	14.6µM	i	?	?	i
CCOC(=O)c1c(C)[nH]c(C(=O)CSc2ccccc2)c1C	i	?	?	i	i	i
O=C(Oc1ccccc1C(=O)Nc1ccccc1)c1ccccc1Br	?	21µM	i	18µM	7.3µM	i
COc1ccccc1N(C(=O)c1snc(C(N)=O)c1N)C(C(=O)NC1CCCC1)c1ccc2ncccc2c1 (stereo not drawn)	?	i	i	i	?	i
O=C(Nc1ccc2nc(SCCOc3ccccc3)sc2c1)c1cccs1	nt	20.6µM	i	?	nt	i
O=C(O)c1ccc(Nc2c3ccccc3nc3ccccc23)cc1	i	2.1µM	i	1.3µM	i	i
N#Cc1ccccc1Cn1c(=O)n(C2CCCC2)c(=O)c2ccccc21	i	18µM	i	16µM	i	i
c1ccc(Cn2sc(=Nc3ccccc3)nc2-c2ccccc2)cc1	nt	i	i	i	nt	i
COc1cccc(C(=O)NCC(c2ccc(N(C)C)cc2)N2CCc3ccccc32)c1OC (stereo not drawn)	nt	14.6µM	?	14.6µM	nt	i
CN(C)c1ccc(CNC(=O)c2sc3ncccc3c2-n2cccc2)cc1	nt	20.6µM	?	16.4µM	nt	i
Cc1c(NC(=O)c2cccc(-c3cc4ccccc4oc3=O)c2)cccc1-c1nc2ncccc2o1	i	21µM	i	26µM	i	i
Cc1nc2ncnn2c(N2CCC(C(=O)NCC3CCCO3)CC2)c1Cc1ccccc1 (stereo not drawn)	i[9.24 µM]	i	i	i	i	i
O=[N+]([O-])c1ccc(O)c(/C=N/Nc2ccccn2)c1	11.6µM	1.46µM	?	1.3µM	10.3µM	i
O=C1C(=Cc2ccco2)CCC1=Cc1ccco1	i	16µM	?	23µM	i	i
OCCN(CCO)c1nc(-c2ccccc2)nc2c1oc1ccccc12	i	?	i	16µM	i	i
COc1ccc2c(c1)c1c(c(=O)n(-c3cccc(C)c3)c(=O)n1CC(=O)Nc1c(C)cc(C)cc1C)n2C	nt	i	i	i	nt	i
Nc1ccccc1C(=O)NNc1c2ccccc2nc2ccccc12	i	13µM	?	?	i	i

Bioassay records deposited in PubChem BioAssay by National Center for Advancing Translational Sciences (NCATS).
